Tests used:
[1] = tested on: Vero E6 infected with SARS-CoV-2; assay: morphology score (similarity to uninfected cells); higher = more like uninfected cells; details: 24 h
[2] = tested on: Vero E6 infected with SARS-CoV-2; assay: SARS-CoV-2 infection rate relative to infected DMSO; higher = more infection, active = 60 or less; details: 24 h

| SMILES | morphology score [1] | SARS-CoV-2 infection rate [2] |
| --- | --- | --- |
| NCC(CC(=O)O)c1ccccc1 (stereo not given) [fenigam] (10 µM) | 0.256 | 89% (inactive) |
| C[C@]12CC[C@H]3[C@@H](CCC4=CC(=O)CC[C@@H]43)[C@@H]1CC[C@@H]2O [Nandrolone] (10 µM) | 0.24 | 89.5% (inactive) |
| CN1C2CCC1CC(OC(c1ccccc1)c1ccc(Cl)cc1)C2 (stereo not given) (0.833333 µM) | 0.251 | 98.5% (inactive) |
| CCCc1c(OCCCOc2ccc(OCC(=O)O)cc2)ccc(C(C)=O)c1O (10 µM) | 0.0635 | 106% (inactive) |
| CC1(C)CC(O)CC(C)(C)N1[O] [tempol] (10 µM) | 0.209 | 97% (inactive) |
| CC1(C)OC[C@@H](COC(=O)CCc2ccc(OC[C@@H](O)CNCCNC(=O)N3CCOCC3)cc2)O1 [landiolol] (10 µM) | -0.108 | 113% (inactive) |
| CC(COc1ccccc1)N(CCCl)Cc1ccccc1 (stereo not given) [phenoxybenzamine] (10 µM) | 0.146 | 106% (inactive) |
| CCOC(=O)[N-]c1c[n+](N2CCOCC2)no1 [molsidomine] (10 µM) | 0.0533 | 102% (inactive) |
| C[C@](O)(COc1ccc(C#N)cc1)C(=O)Nc1ccc(C#N)c(C(F)(F)F)c1 [ostarine] (10 µM) | 0.0725 | 112% (inactive) |
| CC(C)CN(C[C@@H](OP(=O)(O)O)[C@H](Cc1ccccc1)NC(=O)O[C@H]1CCOC1)S(=O)(=O)c1ccc(N)cc1 [fosamprenavir] (10 µM) | -0.123 | 109% (inactive) |
| CC(C)(O)CS(=O)(=O)Nc1ccc2c(c1)CCN(C(=O)COc1cccnc1)C2 [Nampt-IN-1] (10 µM) | -0.0571 | 104% (inactive) |
| CCOC(=O)c1cnc2c(cnn2CC)c1NN=C(C)C [etazolate] (10 µM) | 0.254 | 100% (inactive) |
| COc1cccc(-c2cc(F)ccc2[C@H]2Cc3nc(N)nc(C)c3C(=O)N2)n1 (0.833333 µM) | 0.125 | 99% (inactive) |
| O=C(O)C(=O)Nc1cccc(-c2nnn[nH]2)c1 [acitazanolast] (10 µM) | 0.235 | 95% (inactive) |
| CCN(CC)CCOc1ccc(Nc2ncc3cc(-c4c(Cl)cccc4Cl)c(=O)n(C)c3n2)cc1 (10 µM) | -0.126 | 123% (inactive) |
| CNCC(O)c1ccc(OC(=O)C(C)(C)C)c(OC(=O)C(C)(C)C)c1 (stereo not given) [dipivefrine] (10 µM) | 0.127 | 89.5% (inactive) |
| Cc1ccc(S(=O)(=O)NCl)cc1 [chloramine-T] (10 µM) | 0.043 | 104% (inactive) |
| Cn1c(N2CCCCS2(=O)=O)nc(C(=O)NCc2ccc(F)cc2)c(O)c1=O (10 µM) | 0.046 | 104% (inactive) |
| Clc1ccc(C(Cn2ccnc2)OCc2ccsc2Cl)c(Cl)c1 (stereo not given) [tioconazole] (10 µM) | -0.0375 | 106% (inactive) |
| COc1ccc2cc(-c3cc(-c4cc(Cl)cc(Cl)c4)nn3[C@@H](C)c3ccc(C(=O)NCCC(=O)O)cc3)ccc2c1 (10 µM) | 0.164 | 106% (inactive) |
| CC(C)(C)c1cc(/C=C(\C#N)C(N)=S)cc(C(C)(C)C)c1O [tyrphostin-AG-879] (0.833333 µM) | 0.166 | 102% (inactive) |
| COc1cc(-n2cnc3cc(-c4ccc(Cl)cc4)sc3c2=O)ccc1OCCN1CCCC1 (10 µM) | 0.52 | 53% (active) |

| SMILES | morphology score [1] | SARS-CoV-2 infection rate [2] |
| --- | --- | --- |
| O=C(O)Cc1cccc2c(=O)cc(-c3ccccc3)oc12 [mitoflaxone] (10 µM) | 0.0177 | 106% (inactive) |
| O=C(Oc1ccccc1C(=O)O)c1ccccc1O [sasapyrine] (10 µM) | 0.0337 | 108% (inactive) |
| O=C(Oc1ccc([N+](=O)[O-])cc1)N1CCN(Cc2cccc(Oc3ccccc3)c2)CC1 (10 µM) | 0.162 | 95.5% (inactive) |
| CCC(C)(C)c1ccc(CC(C)CN2C[C@@H](C)O[C@@H](C)C2)cc1 (stereo not given in full) [amorolfine] (10 µM) | 0.198 | 93% (inactive) |
| O=C(NCC1CCCCN1)c1cc(OCC(F)(F)F)ccc1OCC(F)(F)F (stereo not given) [flecainide] (10 µM) | 0.193 | 87.5% (inactive) |
| O=C([O-])CN1CCN(CC(=O)[O-])CCN([C@H](CO)[C@H](O)CO)CCN(CC(=O)[O-])CC1.[Gd+3] (racemic) [gadobutrol] (10 µM) | -0.0306 | 109% (inactive) |
| CN(C)C(=O)Oc1cccc([N+](C)(C)C)c1 [neostigmine] (10 µM) | -0.107 | 112% (inactive) |
| Nc1ccn([C@H]2CO[C@@H](CO)S2)c(=O)n1 [apricitabine] (10 µM) | 0.071 | 108% (inactive) |
| CC(=O)Oc1c(C)cc(OCC(O)CNC(C)C)c(C)c1C (stereo not given) [metipranolol] (10 µM) | -0.0461 | 108% (inactive) |
| Oc1ccc2[nH]cc(C3=CCNCC3)c2n1 (10 µM) | 0.00585 | 90% (inactive) |
| CSc1nc(-c2ccc(F)cc2)c(-c2ccnc(N[C@@H](C)c3ccccc3)c2)[nH]1 (10 µM) | -0.159 | 107% (inactive) |
| C[C@]12CCC(=O)C=C1CC[C@@H]1[C@@H]2[C@@H](O)C[C@@]2(C)[C@H]1CC[C@]2(O)C(=O)COC(=O)CCC(=O)O [hydrocortisone-hemisuccinate] (10 µM) | -0.338 | 116% (inactive) |
| C[C@H](Cc1cc2c(c(C(N)=O)c1)N(CCCO)CC2)NCCOc1ccccc1OCC(F)(F)F [silodosin] (10 µM) | -0.144 | 106% (inactive) |
| COc1ccc(C(=O)N2CCCc3cc(C4=NNC(=O)SC4C)ccc32)cc1OC (stereo not given) (0.833333 µM) | -0.177 | 109% (inactive) |
| O=C(N[C@@H]1Cc2ccccc2N(C[C@@H](O)CO)C1=O)c1cc2cc(Cl)sc2[nH]1 (10 µM) | -0.155 | 105% (inactive) |
| O=C(OOC(=O)c1ccccc1)c1ccccc1 [benzoyl-peroxide] (10 µM) | -0.0426 | 97.5% (inactive) |
| C[S+](C)CC[C@H](N)C(=O)O [cabagin] (10 µM) | 0.00749 | 109% (inactive) |
| CN(C)Cc1cccc(N/C(=C2\C(=O)Nc3cc(C(N)=O)ccc32)c2ccccc2)c1 (10 µM) | -0.132 | 120% (inactive) |
| NC(=O)c1cccc2cn(-c3ccc([C@@H]4CCCNC4)cc3)nc12 [niraparib] (0.833333 µM) | 0.0643 | 102% (inactive) |
| Cn1c(=O)c2c(ncn2CC2OCCO2)n(C)c1=O [doxofylline] (10 µM) | -0.118 | 106% (inactive) |
| O=C1NC(=O)/C(=C/c2cccc(C(F)(F)F)c2)S1 (10 µM) | 0.00293 | 106% (inactive) |
| CNC(=S)C1(c2ccccn2)CCCS1 (stereo not given) [picartamide] (10 µM) | -0.0189 | 106% (inactive) |

| SMILES | morphology score [1] | SARS-CoV-2 infection rate [2] |
| --- | --- | --- |
| CCC(CO)(C(=O)OC1CC2CCC(C1)[N+]2(C)C)c1ccccc1 (stereo not given) [troventol] (10 µM) | -0.023 | 106% (inactive) |
| COC(=O)Nc1nc2cc(C(=O)c3ccc(F)cc3)ccc2[nH]1 [flubendazole] (10 µM) | 0.13 | 98% (inactive) |
| CC(=O)NCCCCCC(=O)O [acexamic-acid] (10 µM) | -0.0574 | 112% (inactive) |
| O=C(/C=C/c1ccc2ccc(C(F)(F)F)cc2n1)c1ccncc1 (10 µM) | 0.389 | 63.5% (inactive) |
| C[C@H](Nc1cc2c(-c3ccc4c(c3)OCO4)noc2cn1)c1ccccc1 (10 µM) | 0.191 | 84.5% (inactive) |
| N[C@H](C(=O)O)c1ccc(O)cc1 [oxfenicine] (10 µM) | 0.246 | 103% (inactive) |
| CC(C)NCC(O)c1cc(O)cc(O)c1 (stereo not given) [metaproterenol] (10 µM) | 0.132 | 104% (inactive) |
| O=C(COc1ccc(C(=O)c2ccccc2)cc1)NC1CCN(Cc2ccccc2)CC1 [adiporon] (10 µM) | 0.0636 | 106% (inactive) |
| NCC(CC(=O)O)c1ccc(Cl)cc1 (stereo not given) [baclofen] (10 µM) | 0.138 | 109% (inactive) |
| COc1ccc2c(Oc3ccc(NC(=O)c4c(C)n(CC(C)(C)O)n(-c5ccccc5)c4=O)nc3)ccnc2c1 (10 µM) | 0.316 | 98% (inactive) |
| CCC[C@H](Nc1nc(-c2ccc(NC(=O)NCC)c(OC)c2)ncc1C)c1cccnc1 (10 µM) | -0.29 | 116% (inactive) |
| CCc1ccc(/C=C2/SC(=S)NC2=O)cc1 (10 µM) | 0.0397 | 92.5% (inactive) |
| O=C(O)c1cnn(-c2nc3cc(OC(F)(F)F)c(Cl)cc3[nH]2)c1 (10 µM) | 0.316 | 88.5% (inactive) |
| Cc1ccc(-c2cn3c4c(sc3n2)CCCC4)cc1 [pifithrin-cyclic] (10 µM) | -0.115 | 106% (inactive) |
| O=[N+]([O-])c1c(Nc2cc(F)cc(Cl)c2)ccc2nonc12 (10 µM) | 0.097 | 94.5% (inactive) |
| CN(C)C(=O)CCSC(SCCC(=O)O)c1cccc(/C=C/c2ccc3ccc(Cl)cc3n2)c1 (stereo not given) (10 µM) | 0.011 | 108% (inactive) |
| CCc1cc(-c2[nH]nc(C)c2-c2ccc3c(c2)OCCO3)c(O)cc1O (0.833333 µM) | 0.075 | 114% (inactive) |
| CCC(=O)O[C@H]1CC[C@H]2[C@@H]3CCC4=CC(=O)CC[C@]4(C)[C@H]3CC[C@]12C (10 µM) | -0.129 | 110% (inactive) |
| CC(=O)C1=C(O)[C@@H]2[C@H]3c4c[nH]c5cccc(c45)C[C@H]3C(C)(C)N2C1=O [cyclopiazonic-acid] (0.833333 µM) | 0.361 | 76.5% (inactive) |
| Cc1oc(-c2ccccc2)nc1CCC(=O)c1ccc(CC2SC(=O)NC2=O)cc1 (stereo not given) [darglitazone] (10 µM) | 0.276 | 98.5% (inactive) |
| O=C1C2C=Nc3ccccc3C2=NN1c1ccc(Cl)cc1 (stereo not given) (10 µM) | -0.264 | 120% (inactive) |
